Growth data for 14 compounds are collected here from PubChem BioAssay (NCI).

About 83,000 compounds went through this panel and 20% of them were active in at least one assay; those are over-represented in the sample as a whole.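 A percent growth of 40 corresponds to 60% growth inhibition; 0 means no net growth; -100 means all cells died. Active threshold: below 10.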 A number with no mark means an inactive call. The source made the active and inactive calls.

The test system of the assay is HL-60(TB) leukemia. Description: NCI-60 one-dose screen, 48 h (100 = growth as untreated, 0 = no growth, -100 = all killed). The settings on record: 10 µM unless noted.
On to `COc1cc(/C=C/C(=O)c2ccc(NC(=O)CN3CCN(c4cc5c(cc4F)c(=O)c(C(=O)O)cn5C4CC4)CC3)cc2)cc(OC)c1OC`, for which the growth is -33.7% (active).

As for `O=C(O)c1c(=O)cccc2ssc12`, the growth was -9.53% (active).

As to `CCN(CC)CCCC(C)Nc1c2c(nc3ccc(OC)cc13)CCCC2` (centres undefined), the growth was 80.3%.

Turning to `COc1ccc(C(O)c2cc3c(N)c(C(=O)Nc4ccc(Br)cc4)sc3nc2C)cc1` (centres undefined), the growth was -41.5% (active).

`C=C(C)[C@@H]1CC[C@]2(C(N)=O)CC[C@]3(C)[C@H](CC[C@@H]4[C@@]5(C)CC[C@H](OCCC#N)C(C)(C)[C@@H]5CC[C@]43C)[C@@H]12`: the growth was 99.9%.

With `COc1ccc(-c2nc(SCC(C)C)nc(Nc3ccc(C(=O)O)cc3)c2C#N)cc1`, the growth was 99.7%.

With `c1cc(NCCc2ccncc2)nc(-n2cnc3ccccc32)c1`, the growth is 67.7%.

As for `CN(CCNc1ccc(C(=N)N)cc1)c1ccc(C(=N)N)cc1`, the growth was 91%.

As to `Cn1c2ccccc2c2c3c(c4c5ccccc5n(C)c4c21)C(=O)OC3`, the growth was 98.5%.

With `COc1cc(OC)cc(C2C3=C(COC3=O)Nc3cc(OC)ccc32)c1` (centres undefined), the growth was 1.71% (active).

As to `COc1ccc(S(=O)(=O)Oc2ccc(-c3sc4cc(OS(=O)(=O)c5ccc(OC)cc5)ccc4c3C(=O)c3ccc(OCCN4CCCCC4)cc3)cc2)cc1`, the growth was 91.1%.

With `COC1OCC(O)C(O)C1O` (centres undefined), the growth is 102%.

Regarding `S=C(Cc1ccc2c(c1)CCCC2)N1CCOCC1`, the growth is 85%.

In the case of `COc1cc(/C(C)=C(\c2ccc(Cl)cc2)c2ccc(OCCN(C)C)cc2)ccc1F`, the growth is 54.4%.
